High-throughput results: PubChem, National Center for Advancing Translational Sciences (NCATS)
Most compounds without a hit are left out; they make up all but 2.4% or so of the library.
D2 antagonist: antagonists of human D2 dopamine receptor | P14416 | 2% of 340,000 active | inhibition, % at 10 µM | HEK293 TREx D2 cells, calcium flux, dopamine EC80 | AID 485344; in the data active = inhibition above about 30%; inactive = below that, where a call was filed; also: 0% is about no effect
Target sequence (P14416 whole entry, looked up): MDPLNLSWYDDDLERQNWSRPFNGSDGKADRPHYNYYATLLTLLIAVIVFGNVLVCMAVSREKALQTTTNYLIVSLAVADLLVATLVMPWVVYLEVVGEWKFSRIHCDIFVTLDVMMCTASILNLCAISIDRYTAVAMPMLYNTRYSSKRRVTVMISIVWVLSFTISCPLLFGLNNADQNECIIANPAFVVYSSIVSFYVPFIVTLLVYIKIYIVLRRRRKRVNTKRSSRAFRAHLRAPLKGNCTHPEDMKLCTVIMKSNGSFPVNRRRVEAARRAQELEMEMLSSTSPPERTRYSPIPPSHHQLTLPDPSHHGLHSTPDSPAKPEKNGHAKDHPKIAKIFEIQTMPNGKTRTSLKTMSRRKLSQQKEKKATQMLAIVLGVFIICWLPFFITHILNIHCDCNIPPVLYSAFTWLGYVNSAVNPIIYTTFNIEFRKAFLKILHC
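Calcium mobilization kinetics were recorded at 1 s intervals in tetracycline-induced HEK293 T-REx D2 cells, first for 180 s after compound addition and then 180 s after EC80 dopamine.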
D2 ag-1: agonists of human D2 dopamine receptor. 0.53% of 340,000 active. AID 485358. activation, % at 2 µM. HEK293 T-REx D2 cells, calcium flux agonist mode. P14416;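 active = activation over 3 SD above normal in the single-dose calcium agonist read, cut at about 30% in these data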; also: 0% is about no effect
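Agonism scored from kinetic calcium signal (1 read/sec, 180 s) following compound pin transfer, after a 10 s baseline. Cells: HEK293 Trex line expressing inducible D2 receptor coupled to calcium, dye-loaded after overnight culture at 30 C.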
D2 PAM-1: positively modulates the human D2 dopamine receptor allosterically. HEK293 T-REx D2, calcium flux, EC20 dopamine potentiation. potentiation, % at 10 µM. P14416. 0.34% of 340,000 active;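 active = potentiation over 3 SD above the plate norm, cut at about 30% in these data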; also: 0% is about no effect
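Primary screen. Calcium kinetics in induced HEK293 T-REx D2 cells: compound pre-addition 180 s, EC20 dopamine, 180 s more.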
D2 ag-2: activates the human D2 dopamine receptor; activation, % (no concentration beside the values); AID 624465; 0.084% of 360,000 active; DiscoveRx PathHunter D2 beta-arrestin, luminescence, 90 min; 100% = 57 uM dopamine signal; in the data active = activation above about 40%; inconclusive = between about 15% and that limit
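DiscoveRx PathHunter D2 beta-arrestin cells (2,100/well) attached overnight, then compound-stimulated 90 min at 37 C in HBSS/10 mM HEPES/0.1% Tween-20 buffer; beta-galactosidase complementation read by luminescence after 1 h at ambient temperature. Dopamine 57 uM final (EC100) as control.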
D2 PAM-2: positive allosteric modulators of human D2 dopamine receptor; potentiation, % (concentration not given with the values); DiscoveRx D2 beta-arrestin cells, luminescence, 90 min; 100% = 57 uM dopamine signal; P14416; 0.23% of 360,000 active; in the data active = potentiation above about 50%; inconclusive = mostly about 30% to 49%
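PathHunter beta-arrestin assay in DiscoveRx D2 cells. Compounds were added with an EC20 of dopamine (50 nM final) for 90 min at 37 deg C. Luminescence was read 1 h after detection reagent, with 57 uM dopamine as the EC100 control.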
* hit, by the source's call; ? = inconclusive; nt = not tested or not shown.

SMILES | D2 antagonist | D2 ag-1 | D2 PAM-1 | D2 ag-2 | D2 PAM-2
COc1cccc(OC)c1C(=O)NC(=O)Nc1c(C)cccc1C | 32* | 1 | 5 | -3 | -10
Cc1ccc(-n2c(-c3ccccc3)n[nH]c2=S)cc1 | -17 | -1 | 3 | 0 | -11
CCc1cccc(N(C(=O)c2csnn2)C(C(=O)NC(C)(C)CC)c2ccccn2)c1 (centres undefined) | -11 | -2 | 7 | -3 | -5
CCOC(=O)CNc1ccc2c(c1)OCO2 | 40* | -1 | nt | -5 | -15
O=C(C1CCN(c2ncnc3c2nc2n3CCCCC2)CC1)N1CCCCC1 | 13 | 35* | -12 | 6 | -8
COc1ccc(-n2nc([N+](=O)[O-])c(=NCCC3=CCCCC3)n2O)cc1 | 14 | 0 | -2 | 51* | 74*
Cc1cc(C)cc(N(CC(=O)N2CCCCCC2)S(C)(=O)=O)c1 | 34* | -1 | -2 | 7 | 2
COc1ccc(C2CN=NC23CCCc2ccccc2C3=O)cc1 (centres undefined) | -18 | -1 | -5 | 4 | 64*
Cc1ccc(CSc2nc(-c3ccccc3C)nc3c2Cc2c(CO)cnc(C)c2O3)cc1 | nt | nt | 1 | nt | nt
CC(C)CNC(=S)N(CCCO)Cc1cc2cc3c(cc2[nH]c1=O)OCO3 | -5 | -3 | 0 | 4 | 16
Cc1ccc(-c2nnc(SCC(=O)Nc3ccc(N4CCOCC4)cc3)o2)cc1 | -12 | 0 | 3 | -3 | -1
CC(=O)c1c(C)[nH]c(C(=O)CSc2nnc(-c3ccco3)o2)c1C | -10 | 0 | 8 | 3 | -3
COc1ccc(NC(=O)CSc2nc3c([nH]c4ccccc43)c(=O)n2C)cc1 | -10 | 1 | 1 | -4 | -8
Cc1ccccc1NCc1ccc([N+](=O)[O-])s1 | -24 | -3 | 2 | 5 | -6
O=C(CSc1nc2[nH]c(=O)cc(O)c2s1)NCCc1ccccc1 | 0 | 0 | 17 | 2 | -14
Cc1c(NC(=O)CSc2n[nH]c(-c3ccccc3)n2)c(=O)n(-c2ccccc2)n1C | -22 | -2 | 9 | -2 | -10
Cc1ccc2[nH]c3c(c2c1)CN(C)CC3 | 31* | 2 | -30 | -3 | -36
O=C(COC(=O)c1cc(S(=O)(=O)Nc2ccccc2Cl)ccc1O)Nc1ccc(F)c(F)c1F | nt | nt | nt | 1 | -6
O=C(CC1SC(N2CCOCC2)=NC1=O)Nc1ccc(F)cc1 (centres undefined) | nt | nt | nt | -3 | -44
COCCNc1nc(-c2ccccc2)nc2ccccc12 | -6 | 1 | 8 | 7 | -2
CCCc1nc2ccccc2c(=O)n1/N=C/c1ccc(O)cc1O | -9 | 0 | -2 | -6 | -10
CC(C)(C)c1ccc(CC(=O)N2CCC2(C)C(=O)NS(=O)(=O)c2ccccc2C(F)(F)F)cc1 (centres undefined) | nt | nt | nt | -3 | -3
CN(C)C(CNC(=S)Nc1cccc(Cl)c1)c1ccccc1 (centres undefined) | 55* | 0 | nt | -6 | -18
Cc1ccc(C(C)C)c(OCc2nc(-c3nonc3N)no2)c1 | 33* | -1 | 6 | 1 | -6
NC1=C(Cl)C(=O)c2ccc(S(N)(=O)=O)cc2C1=O | nt | nt | nt | 6 | 58*
SMILES | D2 antagonist | D2 ag-1 | D2 PAM-1 | D2 ag-2 | D2 PAM-2
CNCc1nc2ccccc2[nH]1 | -1 | 1 | -1 | 0 | -4
CCC(=O)Nc1cccc(NC(=O)c2ccc(C)cc2Cl)c1 | 35* | -2 | -8 | 0 | -9
OCCN(Cc1nc(-c2ccc3c(c2)OCO3)no1)Cc1cccs1 | 39* | 1 | -15 | -5 | -12
CCN(CC)CCCNC(=S)N1CCN(c2nc3ccccc3n2CC)CC1 | 48* | 2 | -17 | 6 | -20
O=C1CCCC/C1=C\Nc1ccc(O)cc1 | 5 | -2 | -2 | 9 | 10
CC[C@]12CCCN3CCc4c(n(c5ccccc45)[C@](O)(C(=O)OC)C1)[C@@H]32 | -11 | 1 | 14 | -4 | 13
C1COC(NC(C2CC2)C2CC2)=N1 | 36* | 2 | -4 | 0 | -9
O=C(O)CCCNC(=O)/C=C/c1ccco1 | 0 | 0 | 15 | -6 | -1
CCC(CC)C(=O)Nc1cccc(-c2cn3cccnc3n2)c1 | nt | 0 | 5 | nt | nt
C=CCn1c(COc2ccc(F)cc2)nnc1SC(C)C(=O)NCC1CCCO1 (centres undefined) | 61* | 0 | -13 | -4 | -7
C/C(CC1(O)C(=O)N(C)c2ccccc21)=N\O (centres undefined) | -9 | 1 | 0 | -2 | -4
CN(Cc1ccccc1F)c1nc(-c2cccnc2)nc2ccccc12 | nt | nt | nt | -1 | -20
O=C(Cc1ccccc1[N+](=O)[O-])NC1CCN(Cc2ccccc2)CC1 | 48* | 1 | -29 | -2 | -5
Cc1cc(C)cc(OCCCOc2cccc3cccnc23)c1 | 33* | 0 | -6 | -3 | -11
Cc1ccccc1OCCCCN1CCCCC1 | 50* | 1 | -16 | -6 | -20
Cc1ccc(NC(=S)NC2CCN(Cc3ccccc3)CC2)cc1C | 78* | 3 | -24 | -9 | ?
Cc1nc2sccn2c(=O)c1S(=O)(=O)N1CCN(c2cccc(C(F)(F)F)c2)CC1 | nt | nt | nt | -3 | -17
O=C(Oc1cccc(C(=S)N2CCOCC2)c1)c1cc([N+](=O)[O-])cc([N+](=O)[O-])c1 | 3 | 0 | -1 | 41* | 25
CCOc1ccc(NC(=S)NC(=O)Cc2ccccc2)cc1 | 1 | -1 | 1 | 1 | -5
CC(C)c1ccccc1NC(=S)NC1CCN(Cc2ccccc2)CC1 | 96* | 1 | -27 | -5 | -14
Cc1ccccc1NC(=O)Cn1nc(C)n2cccc2c1=O | 17 | 0 | -6 | 1 | 2
Cc1ccc(C(=O)Nc2cccc(C(F)(F)F)c2)cc1NC(=O)c1c[nH]c2cc(C(F)(F)F)ccc2c1=O | nt | nt | nt | 1 | -3
COc1c(C)cc(Br)cc1C(=O)O | 40* | 1 | -9 | -1 | -5
